Bioassay records: PubChem BioAssay, several laboratories
Bcl-W Bim block: disrupts Bim peptide binding to human Bcl-W; Q92843; bead-based flow cytometry; inhibition, % at 10 µM; actives 0.02% (n = 190,000); AID 952;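 note: higher means less fluorescent Bim peptide bound to Bcl-W beads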
Target sequence (Q92843 whole entry, looked up): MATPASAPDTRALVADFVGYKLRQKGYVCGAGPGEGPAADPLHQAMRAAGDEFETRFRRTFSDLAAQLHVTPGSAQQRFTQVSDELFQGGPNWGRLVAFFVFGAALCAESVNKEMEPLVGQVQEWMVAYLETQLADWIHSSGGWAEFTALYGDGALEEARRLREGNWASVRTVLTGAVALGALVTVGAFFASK
Arbovirus anti: blocks arbovirus infection; actives 0.37% (n = 200,000); inhibition, % at 10 µM; AID 1251; arbovirus infection cell-based antiviral screen; in the data active = inhibition above about 30%
Bcl-XL Bim block: human Bim-Bcl-XL interaction inhibition; actives 0.04% (n = 190,000); Bim peptide-Bcl-XL binding, bead flow cytometry, fluorescence; AID 1007; inhibition, % at 10 µM; Q07817
Target sequence (Q07817 whole entry, looked up): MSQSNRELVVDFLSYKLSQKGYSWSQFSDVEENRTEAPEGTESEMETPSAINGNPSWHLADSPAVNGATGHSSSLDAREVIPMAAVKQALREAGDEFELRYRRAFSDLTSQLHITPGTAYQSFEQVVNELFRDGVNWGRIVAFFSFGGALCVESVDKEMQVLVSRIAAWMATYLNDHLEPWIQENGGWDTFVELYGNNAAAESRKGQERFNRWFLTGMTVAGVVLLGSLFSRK
Bfl-1 Bim block: human Bim-Bfl-1 interaction inhibition. Bead-based flow cytometry, Bim-Bfl-1 binding inhibition. inhibition, % at 10 µM. actives 0.12% (n = 190,000). AID 1008
Bcl-B Bim block: inhibitors of Bim-Bcl-B interaction, human. Q9HD36. bead-based flow cytometry, Bim peptide-Bcl-B binding. inhibition, % at 10 µM. actives 0.073% (n = 190,000). AID 951
Bcl-2 Bim block: human Bim-Bcl-2 interaction inhibition; Bead-based flow cytometry, Bim peptide-Bcl-2 binding; actives 0.06% (n = 190,000); inhibition, % at 10 µM; AID 950; P10415; in the data active = inhibition above about 40%
Large screens that a line does not name were inactive; ! = not active in a repeat. Only some compounds are listed: those with a hit (about 0.56% of all), similar ones and a draw of the others. Cut-off read from the data, not from the text of the source, unless noted: active = inhibition above about 40%.

O=C(c1ccco1)N1CCN(CCCCOc2cccc3ccccc23)CC1	none
CCCCc1ccc(NC(=S)NCc2ccc(OC)cc2)cc1	Bcl-B Bim block 51, Bcl-2 Bim block 44
COC(=O)CC1C(=O)NCCN1C(=O)CSc1nnnn1-c1ccc(Cl)cc1 (configuration not stated)	none
C/C(=N\NC(=O)CCc1ccc(S(=O)(=O)N2CCOCC2)cc1)c1ccc(OC(F)F)cc1	none
Cc1ccc(C(=O)O)cc1-c1ccc(/C=C2/NC(=O)N(c3ccccc3)C2=O)o1	Arbovirus anti 39.9
CN(C)CCCN(C(=O)c1ccco1)c1nc2ccc(Cl)cc2s1	none
COc1ccc2nc(NC(=O)C3=NN(c4ccccc4)C(=O)CC3)sc2c1	Arbovirus anti 48
O=C(c1ccco1)N1CCN(c2nc(-c3ccc(F)cc3)cs2)CC1	Arbovirus anti 31
COc1cccc(C(=O)COc2ccccc2-c2ccccc2)c1	none
Cc1cccc(-n2c3nc(=O)[nH]c(=O)c-3cc3cc([N+](=O)[O-])ccc32)c1	Arbovirus anti 38
CCC1=NN2C(=N)/C(=C\c3cccn3-c3ccc(C)cc3C)C(=O)N=C2S1	Arbovirus anti 39
CCc1cccc(CC)c1NC(=S)N1CCn2cccc2C1c1cccnc1 (configuration not stated)	Bcl-B Bim block 49
CC1=CC2=NC(=O)/C(=C\c3cc(C)n(-c4ccc(F)cc4)c3C)C(=N)N2O1	none
O=C(O)c1cccc(-n2cccc2/C=C2/NC(=O)N(c3ccc(Cl)cc3)C2=O)c1	Arbovirus anti 32
Clc1cccc(CSc2ccc(-c3cccnc3)nn2)c1	none
COc1ccc2c3c(cccc13)N(C)N=C2C	Bcl-W Bim block 70.0, Bfl-1 Bim block 73.0, Bcl-2 Bim block 40.0
O=C(Nc1ccccc1)C1=C[C@@H](c2ccc(C(F)(F)F)cc2)C[C@@H](OCc2ccc(CO)cc2)O1	none
O=C(Nc1nc(-c2ccccc2)cs1)c1cccs1	Arbovirus anti 74
Cc1ccccc1-c1nc2sc3c(c2c(=O)o1)CCC3	Bcl-2 Bim block inconclusive (no result: Bcl-W Bim block, Bcl-XL Bim block, Bfl-1 Bim block, Bcl-B Bim block)
COc1ccc(/C=N/n2cc(-c3ccccc3)nc2N)cc1	Bfl-1 Bim block 65, Bcl-B Bim block 84, Bcl-2 Bim block 84
CCOC(=O)c1cc2c(=O)n3cccc(C)c3nc2n(Cc2ccco2)c1=NC(=O)c1cccnc1	Bfl-1 Bim block 40.0
CC(C)c1ccc(-n2cccc2/C=C2/C(=N)N3C=CSC3=NC2=O)cc1	none
COc1ccc(C(=O)C2CCCN(Cc3ccc(C#CCCO)cc3)C2)cc1F (configuration not stated)	none
Cc1ccc(Cl)cc1NC(=O)COC(=O)c1ccc(COc2ccc3c(C)cc(=O)oc3c2)cc1	none
CS(=O)(=O)N(CC(O)Cn1c2ccccc2c2ccccc21)c1ccccc1 (configuration not stated)	Arbovirus anti 42
CCOC(=O)c1c(-c2ccc(F)cc2)csc1NC(=O)C1CC=CCC1C(=O)O (configuration not stated)	none
O=C(Cn1cc([N+](=O)[O-])nc1[N+](=O)[O-])N1CCN(c2ccccc2)CC1	none
CCN1CC(CN(C)Cc2nc(-c3ccc(C(F)(F)F)cc3)oc2C)CC1=O (configuration not stated)	none
Cc1ccc(C(=O)N(CCCN(C)C)c2nc3ccc(Cl)cc3s2)cc1C	Bfl-1 Bim block 57, Bcl-B Bim block 79, Bcl-2 Bim block 82
CCNc1nc(SCCOc2ccc(Cl)cc2Cl)nc(N(C)C)n1	Arbovirus anti 30
O=c1oc(-c2ccccc2)nc2sc3c(c12)CCCC3	Arbovirus anti 31.8
Cc1ccc(C)c(-n2c3nc(=O)[nH]c(=O)c-3cc3cc([N+](=O)[O-])ccc32)c1	none
N#Cc1c(SCc2cccc(Cl)c2)sc(C(=O)c2ccccc2)c1N	Arbovirus anti 48
CCn1c(O)c(/C=C2\C=Nc3ccccc32)sc1=O	none
Cc1ccc(NC(=O)/C(Cl)=C/c2ccccc2)cc1C	none
CC1=NN(c2nc(-c3ccc(F)cc3)cs2)C(=O)C1	none
Cc1ccc(NC(=S)N2CCn3cccc3C2c2cccnc2)cc1 (configuration not stated)	none
O=c1oc(/C=C/c2ccccc2)nc2sc3c(c12)CCC3	Arbovirus anti 66.2
CCOC(=O)CC1=NS(=O)(=O)c2ccccc2N1	Arbovirus anti 77
COc1cc(OC)cc(C(=O)NNC(=S)Nc2ccc(S(N)(=O)=O)cc2)c1	none
COc1ccc(CC(=O)N(CC2CCCO2)c2nc3ccccc3s2)cc1 (configuration not stated)	none
C(=N\Nc1nc(-c2ccccc2)cs1)/c1ccco1	Arbovirus anti 36
CCOc1ccc(-n2c(=O)[nH]c3sc4c(c3c2=O)CCCC4)cc1	Arbovirus anti 40
Cc1ccc(CN=C2Nc3ccccc3CS2)cc1	none
O=C(Nc1ccccc1)c1ccc2nc(-c3ccco3)c(-c3ccco3)nc2c1	Bfl-1 Bim block 45.0
COc1ccc(-c2nsc(SCC(=O)NCC3CCCO3)n2)cc1 (configuration not stated)	none
CCCn1c2c(c(O)c(C(=O)Nc3nc(C)cs3)c1=O)CCCC2	none
COc1ccccc1NC(=O)CN1CCC(n2c(C)nc3cc(F)ccc32)CC1	Arbovirus anti 32.6
COc1ccc(-c2noc(CSc3nc(-c4ccccc4)cc(=O)[nH]3)n2)cc1OC	Arbovirus anti 52
O=C(Nc1ccc(Cl)c(Cl)c1)Nc1cc(C(=O)NC2CC2)ccc1Cl	none
O=C1N(Cc2cccc(Cl)c2)C[C@@H]2C[C@@H](c3cccn3-c3cccnc3)N3CCC[C@@]123	none
CC(Cl)C(=O)c1c[nH]c2ccccc12 (configuration not stated)	none
COc1cccc(CN(C)CC(=O)Nc2ccccc2C(C)C)c1	none
Cc1ccc(OCCCCNC2CCCC(C)C2C)c(C)c1 (configuration not stated)	none
O=C(O)CCN1C(=O)/C(=C/c2ccc(-c3nc4ccccc4s3)o2)SC1=S	Arbovirus anti 42.2
COc1ccccc1-n1c(-c2ccc(Cl)cc2)c[nH]c1=S	Bcl-B Bim block 42
CN1CCN(S(=O)(=O)c2ccc(NC(=S)NC(=O)c3ccc(Cl)cc3)cc2)CC1	Arbovirus anti 48.6
Cc1nc2c(C(=O)NCCC(C)C)c[nH]n2c(=O)c1Cl	Arbovirus anti 36
Cc1cc(-c2csc(NC(=O)c3ccc(=O)[nH]c3)n2)c(C)n1Cc1ccccc1	none
COc1ccccc1NCCC(=O)OCC(=O)NC1CCCCCC1	none
O=C(O)CC1S/C(=N/N=C/C=C/c2ccccc2[N+](=O)[O-])NC1=O (configuration not stated)	Bcl-XL Bim block 50, Bfl-1 Bim block 46
CC(C)Cn1c2c(c(O)c(C(=O)Nc3nccs3)c1=O)CCCC2	Arbovirus anti 37
O=c1oc(-c2cc3ccccc3o2)nc2sc3c(c12)CCCC3	Arbovirus anti 77.9
Cc1ccc(Nc2nc(-c3ccc(O)c(O)c3)cs2)nc1	none
CCCn1c2c(c(O)c(C(=O)Nc3nccs3)c1=O)CCCC2	none
